# Bioassay records: PubChem, The Scripps Research Institute Molecular Screening Center
# Shown are actives, neighbours in structure and some others; about 4.1% of the full set was active somewhere.
# ssDAF-12 act: S. stercoralis DAF-12 activation, primary screen. activation, % at 6.8 µM. HEK293 ssDAF-12/GRIP1 lit1-tk-luc reporter, luminescence; % of 3 µM dafachronic acid response. hit rate 1% among 370,000;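 active means activation above the mean over all tested compounds plus 3 SD, cut at about 0.9% in these data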
# DAX1 inh-1: DAX1 (NR0B1) inhibition, primary screen. hit rate 1.1% among 370,000. HEK293T StAR-luciferase reporter, SF-1/DAX-1 repression relief. inhibition, % at 6.8 µM. AID 652010;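 active means inhibition above the mean over all tested compounds plus 3 SD, cut at about 3.6% in these data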;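 further: higher inhibition means more luminescence from relief of DAX-1 repression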
# DAX1 inh-2: NR0B1 (DAX1) inhibition. HEK293 Gal4-DAX1 luciferase reporter, luminescence. inhibition, % at 6.75 µM. P51843. hit rate 0.99% among 340,000. AID 504766;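 active means inhibition above the mean over all tested compounds plus 3 SD, cut at about 4.2% in these data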;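 further: inhibition shows as a rise in luminescence from relieved DAX1 repression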
# Target sequence (P51843 207-470 limits assumed): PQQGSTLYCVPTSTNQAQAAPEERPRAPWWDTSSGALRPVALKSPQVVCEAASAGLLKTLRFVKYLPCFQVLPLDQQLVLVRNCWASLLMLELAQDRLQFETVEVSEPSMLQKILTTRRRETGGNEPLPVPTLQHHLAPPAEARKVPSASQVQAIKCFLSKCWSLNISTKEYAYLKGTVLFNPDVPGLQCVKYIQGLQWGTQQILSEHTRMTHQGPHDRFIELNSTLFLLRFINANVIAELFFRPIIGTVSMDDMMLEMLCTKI
# hcDAF12 agonist: activates DAF-12 receptor from parasite H. contortus; hit rate 1.4% among 370,000; activation, % at 6.8 µM; HEK293 hcDAF-12 lit1-tk-luc reporter, luminescence; 0% DMSO, 100% Δ7-dafachronic acid;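 active means activation above the mean of all tested compounds plus 3 SD, cut at about 5.5% in these data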
# hgDAF-12 ag: activates the H. glycines DAF-12 receptor ligand-binding domain; HEK293 GAL4-hgDAF12 UAS-luciferase reporter, agonist luminescence; normalized to butyrate control; activation, % at 6.8 µM; hit rate 1.8% among 370,000; AID 687014;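 active means activation above a cutoff set at the mean of all screened compounds plus 3 SD, cut at about 10% in these data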
# Hits are given with their value; 0 = inactive; - = no result shown.
SMILES,ssDAF-12 act,DAX1 inh-1,DAX1 inh-2,hcDAF12 agonist,hgDAF-12 ag
COC(=O)[C@]12C[C@H](CC(=O)NCc3cccc4ccccc34)C(=O)N(CCc3ccc(OC)c(OC)c3)C1=C[C@H](C(C)C)O[C@@H]2C1CC1,0,0,-,0,0
CSc1nsc2nc(=O)c(/C=C3\C(C)=Nc4ccccc43)c(N)n12,0.9,0,0,0,0
Cc1sc2nc(C3CCCCC3)nc(SCC(=O)N3CC(=O)Nc4ccccc43)c2c1C,1.2,0,0,0,0
COc1ccc(-c2ccc(SC)nn2)cc1,0,4.4,0,0,0
CCOC(=O)c1sc(NC(=O)c2ccc(C)s2)cc1C,0,0,0,0,0
Cc1onc(-c2ccccc2)c1C(=O)N1CCCC(C)(C(=O)NS(=O)(=O)C2CC2)C1 (stereo not drawn),0,0,-,0,0
CC/C(=N/Nc1ccccc1)c1cnnc(-c2ccccc2)n1,0,0,0,0,0
Cc1cccc(C)c1NC(=O)C(c1ccccc1)N1CCN(C)CC1 (stereo not drawn),0,4.4,-,0,0
Cc1cc(C)n2cc(CSc3nc4ccccc4s3)nc2n1,0,0,0,5.7,0
O=C(CSc1nnc(-c2ccco2)n1Cc1ccco1)c1ccc([N+](=O)[O-])cc1,0,0,-,0,0
Cc1ccc(NC(=O)CSc2nccn2C)cc1F,0,4.4,0,0,0
N#CC(c1c(Cl)cccc1N1CCCCC1)N1CCCCC1 (stereo not drawn),0,0,-,0,0
Cc1cc2[nH]c(=O)c(=O)[nH]c2cc1S(=O)(=O)Nc1ccccc1F,0,0,4.6,0,0
COc1ccc(OCC(=O)N/N=C2\CCc3ccccc32)cc1,0,0,0,0,0
O=C(O)COc1ccc(C(=O)Cc2ccc3c(c2)OCCCO3)c(O)c1,0,0,0,0,0
O=C(CN(Cc1ccco1)C(=O)c1cc(=O)[nH]c2ccccc12)Nc1ccccc1C(F)(F)F,0,0,6.3,0,0
O=C(O)c1ccc(COc2ccc3ccccc3c2)o1,0,0,0,0,10
O=C(O)/C=C/C(=O)Nc1ccc2c(c1)C(=O)c1ccccc1C2=O,0,0,0,0,13
COC(=O)C(C(=O)OC)[C@H]1C=C[C@@H](C(=O)NS(=O)(=O)c2ccc(C)cc2)N(C(C)=O)C1,0,0,-,0,0
COc1ccc(C(=O)C2CCCN(C3Cc4ccccc4C3)C2)c(OC)c1 (stereo not drawn),0.9,0,0,0,0
COc1ccc(/C=N/Nc2ccc(C(=O)O)cc2)c(OC)c1OC,0,0,0,0,0
N#CC(=C1C=CC(=NO)C(Cl)=C1)c1ccccc1,0,0,-,0,0
c1ccc(COc2ccc3nocc3c2)cc1,0,0,0,0,11
Cc1cc(C(=O)Nc2ccc(Br)cc2)cs1,0,3.9,0,5.6,0
CC(C)(C)OC(=O)/C=C/[C@H](CCCCl)Sc1ccc(C(C)(C)C)cc1,0,0,-,0,0
SMILES,ssDAF-12 act,DAX1 inh-1,DAX1 inh-2,hcDAF12 agonist,hgDAF-12 ag
CCOC(=O)C1=CCN(S(=O)(=O)c2ccccc2Br)C1c1ccc(Cl)cc1 (stereo not drawn),0,0,-,0,0
O=C(Cc1ccccc1[N+](=O)[O-])NC1CCN(Cc2ccccc2)CC1,1.5,0,0,0,0
Cc1nn(-c2ccccc2)c(/N=C/c2ccc(O)cc2)c1-c1ccccc1,1.0,0,0,0,0
COc1cc(C(=O)Nc2ccc(C)c(S(=O)(=O)N(C)C)c2)ccc1OCC(=O)N1CCOCC1,0,0,0,0,0
COc1ccc(CNC(=O)c2ccc(CS(=O)(=O)c3ccc(Br)cc3)o2)cc1,0,0,6.2,0,0
Cc1ccc(NC(=O)c2cc(-c3ccco3)on2)cc1C,0,0,0,0,12.5
Cc1cccc(NC(=S)NC(=O)c2cccs2)n1,0,0,0,0,0
Cc1nn(-c2ccccc2)c(C)c1/C=N/NC(=O)c1[nH][nH]c(=O)c1C,0,0,-,0,0
O=C1C2CCC(C2)C1CN1CCOCC1 (stereo not drawn),1.8,0,0,0,0
Cc1ccc(S(=O)(=O)N2CCCc3nc(-c4ccccc4)ccc32)cc1,0,0,-,0,0
Oc1ccc(Br)cc1-c1cc(-c2ccccc2Cl)[nH]n1,0,0,0,0,11
CC(=O)Nc1ccc(/C=N/Nc2nncc3ccccc23)cc1,0,0,5.0,0,0
CCCCNS(=O)(=O)c1ccc(NC(=O)Cc2ccccc2[N+](=O)[O-])cc1,2.0,0,0,0,0
COc1ccc(-c2noc(CCC(=O)N3CCN(c4cccc(OC)c4)CC3)n2)cc1,0,0,0,0,0
Brc1ccc(-c2nnc(-c3cccc(Br)c3)o2)cc1,0,0,0,0,0
COc1ccc(S(=O)(=O)Nc2ccc3c(c2)C(=O)N([C@H](C)CO)C[C@H](C)[C@H](CN(C)C(=O)Nc2ccc(F)cc2)OCCCC[C@@H](C)O3)cc1,0,0,-,0,0
COC(=O)c1cc2c(c3c4cc(C)ccc4n(S(=O)(=O)c4ccc(OC)cc4)c13)C(=O)N(Cc1ccccc1OC)C2,0,0,-,0,0
CN(C)c1cccc2c1c(NC(=O)c1ccc(Cl)cc1)nn2C,0,0,5.7,0,0
CC(=O)OCC(=O)N1N=C(c2ccc3ccccc3c2)CC1c1ccccc1 (stereo not drawn),0,0,0,0,0
O=C1C[C@@H](O)[C@H](O)c2cccc(O)c21,0,0,-,0,0
O=C(C[n+]1ccc2ccccc2c1)c1ccc(NC(=O)c2ccccc2)cc1,0,0,0,0,0
CCN(Cc1ccccc1)S(=O)(=O)c1cn(C)cn1,0,0,0,0,13
CCOC(=O)[C@]12CCCC3=C1N(CCC3)C(=O)[C@@H](CC(=O)NCCc1ccccc1OC)C2,0,0,-,0,0
COc1cccc(C(=O)NNC(=O)c2ccccc2)c1,1.4,0,0,0,0
CCOC(=O)c1c(NC(=O)CCS(=O)(=O)c2ccccc2)sc2c1CCN(C(C)C)C2,0,4.0,0,0,0
Cc1ccc(CN2CCCCC(NC(=O)c3ccc(N(C)C)cc3)C2=O)cc1 (stereo not drawn),0,0,-,0,0
CCOC(=O)N1CCN(C(=O)C[C@@H]2C[C@@]3(C(=O)OC)CC(C)(C)CC=C3N(Cc3ccc4c(c3)OCO4)C2=O)CC1,0,0,-,0,0
Cc1ccn(CCC(=O)N2CCc3ccccc32)n1,0,4.1,0,0,0
CC1(C(=O)NCc2ccccc2)CSCC(=O)N1CC(F)(F)F (stereo not drawn),0,0,-,0,0
C[C@H]1C(c2ccccc2F)O[C@]2(C[C@H](O)c3ccccc3O2)C[C@@H]1O (stereo partly drawn),0,0,-,0,0
